This is an account of results in PubChem BioAssay (EPA / NIEHS).

Usually AC50 stands for the concentration at which the activity in the assay is half-maximal.

SMILES strings stand for the structures. Where “and” joins values, the source holds several entries; their conditions need not be identical. Identical values can stand only once. Results filed as inconclusive are left out. The source holds several records for some structures; these can differ, active in one and inactive in another. Calls of active or inactive are those of the source. The calls were made as follows, unless noted: active = hit-call score of the fitted dose curve at least 0.9, where 1 is the maximum; inactive = score below 0.9.

Experiment [1] in a line: ATG_TCF_b_cat_CIS: Attagene CIS-FACTORIAL HepG2 Assay for human T-Cell-Factor with beta-catenin (TCF/b-cat) (AID 2282965). The conditions noted are these: HepG2 TCF/beta-catenin cis-reporter transcription, actives raise or lower the signal. An outline of the steps: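 Endogenous transcription factor activity is captured through cis-promoter reporter constructs transiently introduced into human HepG2 liver cells. Induced reporter mRNA is measured after 24 h and fitted bidirectionally relative to DMSO.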

Experiment [2] can be described thus: ATG_TAL_CIS: Attagene CIS-FACTORIAL HepG2 Assay for human TAL Basal Promoter (AID 2282966).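 Also: background control endpoint measuring basal TAL promoter reporter mRNA not a specific factor.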 The conditions noted are these: HepG2 Attagene cis-factorial TAL promoter reporter; actives raise or lower the signal. In outline: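 Steps: transfect HepG2 with multiple reporter transcription units; dose 24 h; isolate RNA, reverse-transcribe, PCR-amplify, label with 6-FAM, digest with HpaI; resolve by capillary electrophoresis. Bidirectional fitting against DMSO baseline.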

Experiment [3] in a line: ATG_TGFb_CIS: Attagene CIS-FACTORIAL HepG2 Assay for human Transforming Growth Factor (TGF) (AID 2282967). The conditions noted are these: HepG2 Attagene CIS TGFb reporter, mRNA transcription; actives raise or lower the signal. In outline:
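HepG2 cells transiently transfected with cis-promoter-driven multiplexed reporter units; 24 h compound exposure. Reporter mRNA measured by RT-PCR, 6-FAM labeling, HpaI digestion and capillary electrophoresis; bidirectional fit versus DMSO baseline.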

Experiment [4] in a line: ATG_VDRE_CIS: Attagene CIS-FACTORIAL HepG2 Assay for human Vitamin D Receptor Element (VDRE) (AID 2282968). The conditions noted are these: HepG2 VDRE cis-reporter transcription, actives raise or lower the signal. In outline: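 In transiently transfected HepG2 liver cells, gain or loss of reporter mRNA after 24 h exposure is scored relative to DMSO, using fluorescence detection by capillary electrophoresis of RT-PCR products.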

In experiment [5] the target is Nuclear receptor subfamily 1 group I member 3 (Homo sapiens) (UniProt Q14994). Put plainly: ATG_CAR_TRANS: Attagene TRANS-FACTORIAL HepG2 Assay for human Constitutive Androstane Receptor (CAR) (AID 2282969; active = hit-call score of the fitted dose curve at least 0.9, where 1 is the maximum;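 also: activators raise reporter mRNA above DMSO so AC50 marks induction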). The conditions noted are these: HepG2 Attagene TRANS-FACTORIAL CAR reporter. In outline: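 Readout is reporter mRNA induction, quantified by fluorescent primer extension and capillary electrophoresis after RT-PCR. Cells were HepG2 transiently carrying chimeric NR-Gal4 constructs with GAL4-UAS reporters, treated for 24 h; activity scored upward from DMSO.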
Chain of Nuclear receptor subfamily 1 group I member 3 (Homo sapiens) (Q14994 whole entry, looked up, the tested form may be a part): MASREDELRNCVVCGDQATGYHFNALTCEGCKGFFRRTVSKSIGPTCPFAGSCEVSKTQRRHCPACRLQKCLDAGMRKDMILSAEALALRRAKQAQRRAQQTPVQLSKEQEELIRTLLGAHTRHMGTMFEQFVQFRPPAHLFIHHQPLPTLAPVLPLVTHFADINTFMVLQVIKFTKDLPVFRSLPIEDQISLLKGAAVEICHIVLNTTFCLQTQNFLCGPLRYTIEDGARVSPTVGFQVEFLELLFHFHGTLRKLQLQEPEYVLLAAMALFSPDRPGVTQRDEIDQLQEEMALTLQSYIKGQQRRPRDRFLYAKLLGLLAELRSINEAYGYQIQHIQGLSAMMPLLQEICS

The target in experiment [6] is Estrogen receptor (Homo sapiens) (UniProt P03372). The experiment in a line: ATG_ERa_TRANS: Attagene TRANS-FACTORIAL HepG2 Assay for human Estrogen Receptor alpha (ERa) (AID 2282970; active = hit-call score of the fitted dose curve at least 0.9, where 1 is the maximum). The conditions noted are these: HepG2 Attagene TRANS ERa GAL4 reporter, mRNA. In outline: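 Multiplexed cell-based reporter format in HepG2: chimeric ERa-Gal4 protein drives GAL4-UAS reporter transcription. Fluorescent reporter mRNA quantified by capillary electrophoresis 24 hours after dosing; endpoint fitted as signal gain against DMSO.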
Chain of Estrogen receptor (Homo sapiens) (P03372 whole entry, looked up, the tested form may be a part): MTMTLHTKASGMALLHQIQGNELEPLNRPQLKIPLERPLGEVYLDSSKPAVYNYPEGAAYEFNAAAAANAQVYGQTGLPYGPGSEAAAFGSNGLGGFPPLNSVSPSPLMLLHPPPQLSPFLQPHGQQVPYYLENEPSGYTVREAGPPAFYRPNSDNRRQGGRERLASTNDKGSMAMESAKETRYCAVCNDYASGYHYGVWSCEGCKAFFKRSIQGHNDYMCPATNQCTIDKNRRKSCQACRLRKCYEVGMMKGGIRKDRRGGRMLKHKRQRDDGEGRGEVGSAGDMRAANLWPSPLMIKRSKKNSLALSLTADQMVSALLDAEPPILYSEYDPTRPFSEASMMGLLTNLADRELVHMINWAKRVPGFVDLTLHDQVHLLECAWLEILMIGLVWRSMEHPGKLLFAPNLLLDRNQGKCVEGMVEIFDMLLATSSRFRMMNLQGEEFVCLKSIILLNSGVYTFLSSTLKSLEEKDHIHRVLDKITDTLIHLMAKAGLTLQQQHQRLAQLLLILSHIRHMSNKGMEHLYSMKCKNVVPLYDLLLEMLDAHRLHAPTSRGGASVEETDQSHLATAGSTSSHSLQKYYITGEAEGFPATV

In experiment [7] the target is X-box-binding protein 1 (Homo sapiens) (UniProt P17861). The experiment in a line: ATG_Xbp1_CIS: Attagene CIS-FACTORIAL HepG2 Assay for human X-box Binding Protein 1 (XBP1) (AID 2282972). The conditions noted are these: HepG2 XBP1 cis-element reporter, Attagene multiplex; actives raise or lower the signal. In outline: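 HepG2 cells transiently transfected with cis-regulated multiple reporter transcription units; endogenous transcription factor activity measured 24 hours after chemical dosing. Reporter mRNA quantified by RT-PCR, 6-FAM primer extension, HpaI digestion and capillary electrophoresis; bidirectional fitting versus DMSO.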
Chain of X-box-binding protein 1 (Homo sapiens) (P17861 whole entry, looked up): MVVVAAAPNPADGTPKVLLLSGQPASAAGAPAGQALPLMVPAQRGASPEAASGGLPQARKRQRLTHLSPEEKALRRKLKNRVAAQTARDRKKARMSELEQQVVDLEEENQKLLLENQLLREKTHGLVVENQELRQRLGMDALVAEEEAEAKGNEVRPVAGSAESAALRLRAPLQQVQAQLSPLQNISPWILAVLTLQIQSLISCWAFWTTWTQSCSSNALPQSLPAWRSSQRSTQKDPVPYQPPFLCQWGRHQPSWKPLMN

The nature of experiment [8]: ATG_M_19_TRANS: Attagene TRANS-FACTORIAL HepG2 Assay for M19 Transcription Factor (Internal Marker) (AID 2282974; active = hit-call score of the fitted dose curve at least 0.9, where 1 is the maximum). The conditions noted are these: HepG2 Attagene TRANS-FACTORIAL M19 internal marker reporter. In outline:
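Measured here: internal-marker reporter transcript from HepG2 cells transfected with MRTUs, harvested at 24 h. cDNA PCR products were 6-FAM labelled by primer extension, cut with HpaI for 2 h at 37 C, and resolved by CE.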

A short description of experiment [9]: ATG_GAL4_TRANS: Attagene TRANS-FACTORIAL HepG2 Assay for GAL4 (Internal Marker) (AID 2282976; active = hit-call score of the fitted dose curve at least 0.9, where 1 is the maximum). The conditions noted are these: HepG2 Attagene TRANS GAL4 internal marker reporter. An outline of the steps:
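Liver HepG2 line bearing multiplexed GAL4-UAS reporter constructs; 24 h chemical treatment. Transcripts were quantified as fluorescent fragments on capillary electrophoresis after RT-PCR and HpaI cut, with activity fitted upward from DMSO.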

The target in experiment [10] is Bile acid receptor (Homo sapiens) (UniProt Q96RI1). Put plainly: ATG_FXR_TRANS: Attagene TRANS-FACTORIAL HepG2 Assay for Farnesoid X Receptor (FXR) (AID 2282979; active = hit-call score of the fitted dose curve at least 0.9, where 1 is the maximum;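 also: hits raise reporter mRNA above DMSO so AC50 marks FXR activation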). The conditions noted are these: HepG2 Attagene TRANS FXR-GAL4 reporter transcription. In outline:
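After 24 h chemical treatment of transfected HepG2 cells, GAL4-UAS reporter transcripts driven by an exogenous FXR-GAL4 fusion were measured by RT-PCR and capillary electrophoresis. Increases over DMSO were fitted.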

The target in experiment [11] is Oxysterols receptor LXR-beta (Homo sapiens) (UniProt P55055). The experiment in a line: ATG_LXRb_TRANS: Attagene TRANS-FACTORIAL HepG2 Assay for human Liver X Receptor beta (LXRb) (AID 2282981; active = hit-call score of the fitted dose curve at least 0.9, where 1 is the maximum). The conditions noted are these: HepG2 Attagene TRANS GAL4-LXRb reporter, mRNA. An outline of the steps:
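Cells: HepG2, transiently transfected with GAL4-UAS reporter units plus LXRb-Gal4 fusion. Treatment: 24 h. Detection: reporter mRNA by RT-PCR, 6-FAM labelling, HpaI digestion, capillary electrophoresis.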

The target of experiment [12] is Hepatocyte nuclear factor 4-alpha (Homo sapiens) (UniProt P41235). The experiment in a line: ATG_HNF4a_TRANS: Attagene TRANS-FACTORIAL HepG2 Assay for human Hepatocyte Nuclear Factor 4 alpha (HNF4a) (AID 2282982; active = hit-call score of the fitted dose curve at least 0.9, where 1 is the maximum). The conditions noted are these: HepG2 HNF4a transactivation reporter, mRNA readout. An outline of the steps: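 Transfected HepG2 reporter cells are dosed for 24 h; reporter RNA is reverse-transcribed, amplified, fluorescently labelled and HpaI-digested before CE sizing. Positive-direction fit against DMSO.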
Chain of Hepatocyte nuclear factor 4-alpha (Homo sapiens) (P41235 whole entry, looked up): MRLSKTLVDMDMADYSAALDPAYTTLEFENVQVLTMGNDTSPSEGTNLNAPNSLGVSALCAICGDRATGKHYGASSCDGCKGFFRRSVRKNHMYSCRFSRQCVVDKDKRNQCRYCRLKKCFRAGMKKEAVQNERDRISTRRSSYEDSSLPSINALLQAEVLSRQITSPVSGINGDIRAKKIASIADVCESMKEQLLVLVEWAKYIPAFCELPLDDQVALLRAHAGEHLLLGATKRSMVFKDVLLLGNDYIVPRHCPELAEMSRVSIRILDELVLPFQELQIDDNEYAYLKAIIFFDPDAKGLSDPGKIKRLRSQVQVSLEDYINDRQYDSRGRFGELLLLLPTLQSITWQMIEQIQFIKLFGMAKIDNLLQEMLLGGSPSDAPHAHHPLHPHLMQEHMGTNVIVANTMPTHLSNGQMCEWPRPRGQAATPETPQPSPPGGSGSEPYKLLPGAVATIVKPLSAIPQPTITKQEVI

The nature of experiment [13]: ATG_M_06_TRANS: Attagene TRANS-FACTORIAL HepG2 Assay for M06 Transcription Factor (Internal Marker) (AID 2282983; active = hit-call score of the fitted dose curve at least 0.9, where 1 is the maximum;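 also: reporter transcript level by RT-PCR then capillary electrophoresis fluorescence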). The conditions noted are these: HepG2 Attagene TRANS M06 internal marker reporter. An outline of the steps: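 Internal-marker background readout from a multiplexed TRANS reporter system in HepG2; 24 h dosing; mRNA induction quantified by RT-PCR plus capillary electrophoresis fluorescence; DMSO as negative control and baseline.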

Experiment [14] in a line: ATG_M_32_TRANS: Attagene TRANS-FACTORIAL HepG2 Assay for M32 Transcription Factor (Internal Marker) (AID 2282984; active = hit-call score of the fitted dose curve at least 0.9, where 1 is the maximum;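 also: transcript level of a background control reporter unit measured by RT-PCR and capillary electrophoresis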). The conditions noted are these: HepG2 Attagene TRANS M32 internal marker reporter. An outline of the steps: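 Using transiently transfected HepG2 cells exposed to test chemicals for 24 h, reporter transcripts are converted to labelled cDNA fragments and quantified by capillary electrophoresis. DMSO defines the activity baseline.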

Experiment [15] concerns the target Transcriptional activator Myb (Homo sapiens) (UniProt P10242). The experiment in a line: ATG_Myb_CIS: Attagene CIS-FACTORIAL HepG2 Assay for human Myeloblastosis (Myb) Proto-Oncogene Transcription Factor (AID 2282986). The conditions noted are these: HepG2 Attagene CIS-FACTORIAL Myb reporter transcription; actives raise or lower the signal. An outline of the steps: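 Fluorescence signals from capillary electrophoresis of RT-PCR-amplified reporter cDNA give the read-out. Cells: HepG2 transfected with multiple cis-regulated reporter units. Exposure lasts 24 hours; DMSO defines baseline for gain or loss of signal.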

Experiment [16] addresses Nuclear respiratory factor 1 (Homo sapiens) (UniProt Q16656). Put plainly: ATG_NRF1_CIS: Attagene CIS-FACTORIAL HepG2 Assay for human Nuclear Respiratory Factor 1 (NRF1) Orphan Gene (AID 2282987). The conditions noted are these: HepG2 NRF1 cis-element reporter, Attagene multiplex; actives raise or lower the signal. In outline: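 Transcriptional reporter readout, one component of a 52-endpoint multiplexed HepG2 panel. Exposure 24 h; mRNA detected via RT-PCR and fluorescent capillary electrophoresis; fitting in both directions against DMSO.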

For experiment [17], the target named is Nuclear receptor subfamily 4 group A member 2 (Homo sapiens) (UniProt P43354). The experiment in a line: ATG_NURR1_TRANS: Attagene TRANS-FACTORIAL HepG2 Assay for human Nuclear Receptor Related Protein 1 (NURR1) (AID 2282985; active = hit-call score of the fitted dose curve at least 0.9, where 1 is the maximum). The conditions noted are these: HepG2 Attagene TRANS reporter, mRNA readout. In outline: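 Cells: HepG2, transiently transfected. Exposure: 24 h. Detection: fluorescence of labelled RT-PCR products separated by capillary electrophoresis; upward fit versus DMSO.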
Chain of Nuclear receptor subfamily 4 group A member 2 (Homo sapiens) (P43354 whole entry, looked up): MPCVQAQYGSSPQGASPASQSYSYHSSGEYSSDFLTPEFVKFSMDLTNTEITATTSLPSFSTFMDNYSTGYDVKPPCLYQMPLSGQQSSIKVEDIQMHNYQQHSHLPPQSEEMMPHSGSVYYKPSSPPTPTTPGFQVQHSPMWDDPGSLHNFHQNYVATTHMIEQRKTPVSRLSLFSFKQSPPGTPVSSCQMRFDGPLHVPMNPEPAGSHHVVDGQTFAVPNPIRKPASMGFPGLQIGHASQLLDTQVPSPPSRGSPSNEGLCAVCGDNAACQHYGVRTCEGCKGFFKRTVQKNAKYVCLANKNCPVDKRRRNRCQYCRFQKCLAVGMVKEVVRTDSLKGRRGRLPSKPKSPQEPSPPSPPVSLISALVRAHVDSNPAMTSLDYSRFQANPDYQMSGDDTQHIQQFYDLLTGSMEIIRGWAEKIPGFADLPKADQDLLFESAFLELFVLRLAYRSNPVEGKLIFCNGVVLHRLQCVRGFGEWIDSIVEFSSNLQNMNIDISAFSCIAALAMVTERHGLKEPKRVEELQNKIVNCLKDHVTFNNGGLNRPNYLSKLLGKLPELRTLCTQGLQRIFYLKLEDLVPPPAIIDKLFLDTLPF

Experiment [18] has as its target Steroid hormone receptor ERR1 (Homo sapiens) (UniProt P11474). Put plainly: ATG_ERRa_TRANS: Attagene TRANS-FACTORIAL HepG2 Assay for human Estrogen-Related Receptor alpha (ERRa) (AID 2282971; active = hit-call score of the fitted dose curve at least 0.9, where 1 is the maximum). The conditions noted are these: HepG2 Attagene TRANS reporter, ERRa transactivation. In outline:
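Signal gain relative to DMSO for an ERRa-Gal4 chimeric receptor, read as reporter mRNA by RT-PCR/capillary electrophoresis. Human HepG2 liver cells, transient multiplex reporter transfection, 24 h chemical exposure.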

Chain of Transcriptional activator Myb (Homo sapiens) (P10242 whole entry, looked up): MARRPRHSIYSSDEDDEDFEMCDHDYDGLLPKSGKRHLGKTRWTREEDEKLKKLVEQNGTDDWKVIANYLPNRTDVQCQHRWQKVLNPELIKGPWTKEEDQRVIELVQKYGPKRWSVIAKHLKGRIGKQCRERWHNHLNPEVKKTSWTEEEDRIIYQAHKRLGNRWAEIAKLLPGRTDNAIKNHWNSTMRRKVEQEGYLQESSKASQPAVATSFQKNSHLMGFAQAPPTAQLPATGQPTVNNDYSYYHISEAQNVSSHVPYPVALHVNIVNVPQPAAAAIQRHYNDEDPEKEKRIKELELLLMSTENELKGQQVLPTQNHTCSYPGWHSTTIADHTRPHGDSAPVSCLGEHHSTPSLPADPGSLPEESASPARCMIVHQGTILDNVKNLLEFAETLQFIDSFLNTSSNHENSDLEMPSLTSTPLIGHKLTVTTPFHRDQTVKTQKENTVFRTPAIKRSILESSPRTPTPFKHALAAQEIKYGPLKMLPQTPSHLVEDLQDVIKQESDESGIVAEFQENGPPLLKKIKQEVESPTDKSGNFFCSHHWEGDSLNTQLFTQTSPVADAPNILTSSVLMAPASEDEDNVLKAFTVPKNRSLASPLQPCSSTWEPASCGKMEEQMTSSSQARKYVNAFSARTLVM
Chain of Oxysterols receptor LXR-beta (Homo sapiens) (P55055 whole entry, looked up, the tested form may be a part): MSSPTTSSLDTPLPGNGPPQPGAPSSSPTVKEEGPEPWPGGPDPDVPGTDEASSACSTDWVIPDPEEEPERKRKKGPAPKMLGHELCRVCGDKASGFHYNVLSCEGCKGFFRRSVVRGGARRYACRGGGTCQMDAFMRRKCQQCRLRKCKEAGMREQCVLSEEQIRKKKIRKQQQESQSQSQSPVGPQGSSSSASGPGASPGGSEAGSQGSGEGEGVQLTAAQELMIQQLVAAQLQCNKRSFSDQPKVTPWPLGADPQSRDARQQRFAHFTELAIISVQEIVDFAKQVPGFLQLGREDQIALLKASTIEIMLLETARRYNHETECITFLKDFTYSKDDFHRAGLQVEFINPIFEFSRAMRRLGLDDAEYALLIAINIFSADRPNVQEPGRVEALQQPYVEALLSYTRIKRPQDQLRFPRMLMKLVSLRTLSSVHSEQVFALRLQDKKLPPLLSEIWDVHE
Chain of Bile acid receptor (Homo sapiens) (Q96RI1 whole entry, looked up, the tested form may be a part): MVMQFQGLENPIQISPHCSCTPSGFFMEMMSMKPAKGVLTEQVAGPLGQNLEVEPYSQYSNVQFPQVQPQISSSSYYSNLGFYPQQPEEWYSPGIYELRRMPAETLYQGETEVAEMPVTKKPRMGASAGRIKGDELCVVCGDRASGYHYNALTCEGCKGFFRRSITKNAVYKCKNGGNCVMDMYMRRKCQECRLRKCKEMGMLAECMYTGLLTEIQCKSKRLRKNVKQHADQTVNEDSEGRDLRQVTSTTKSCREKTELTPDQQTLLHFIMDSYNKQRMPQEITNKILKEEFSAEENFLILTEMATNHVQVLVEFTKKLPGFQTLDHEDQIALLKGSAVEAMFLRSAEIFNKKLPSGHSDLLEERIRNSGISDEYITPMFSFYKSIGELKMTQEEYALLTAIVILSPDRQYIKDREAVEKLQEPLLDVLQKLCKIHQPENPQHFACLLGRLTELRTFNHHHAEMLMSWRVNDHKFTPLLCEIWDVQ
Chain of Nuclear respiratory factor 1 (Homo sapiens) (Q16656 whole entry, looked up): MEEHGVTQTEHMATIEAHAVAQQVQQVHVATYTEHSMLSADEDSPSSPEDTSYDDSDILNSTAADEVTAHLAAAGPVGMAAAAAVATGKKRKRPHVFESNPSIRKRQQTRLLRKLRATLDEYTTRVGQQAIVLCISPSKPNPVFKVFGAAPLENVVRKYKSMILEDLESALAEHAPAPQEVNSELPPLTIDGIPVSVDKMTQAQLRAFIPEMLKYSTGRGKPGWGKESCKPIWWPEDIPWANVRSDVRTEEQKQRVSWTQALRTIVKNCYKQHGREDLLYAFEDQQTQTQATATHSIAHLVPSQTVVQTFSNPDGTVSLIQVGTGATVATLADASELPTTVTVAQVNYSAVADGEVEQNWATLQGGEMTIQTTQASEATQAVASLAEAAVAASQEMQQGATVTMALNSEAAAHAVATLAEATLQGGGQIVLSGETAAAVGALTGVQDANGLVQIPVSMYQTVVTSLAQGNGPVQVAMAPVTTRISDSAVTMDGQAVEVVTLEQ
Chain of Steroid hormone receptor ERR1 (Homo sapiens) (P11474 whole entry, looked up, the tested form may be a part): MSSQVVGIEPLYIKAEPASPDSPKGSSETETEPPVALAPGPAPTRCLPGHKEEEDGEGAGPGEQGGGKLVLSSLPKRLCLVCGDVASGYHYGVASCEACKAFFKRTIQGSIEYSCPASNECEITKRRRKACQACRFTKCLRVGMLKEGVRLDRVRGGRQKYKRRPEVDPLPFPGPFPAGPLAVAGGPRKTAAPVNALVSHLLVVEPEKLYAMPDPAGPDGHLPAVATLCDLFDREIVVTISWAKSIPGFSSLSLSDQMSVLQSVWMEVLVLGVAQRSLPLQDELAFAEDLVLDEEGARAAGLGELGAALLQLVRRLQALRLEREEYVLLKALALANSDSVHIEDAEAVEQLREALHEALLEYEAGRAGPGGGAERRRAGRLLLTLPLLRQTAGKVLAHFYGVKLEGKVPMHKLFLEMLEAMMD

In the case of `CC(O)C(=O)O` (stereo not given), the result in experiment [1], in [2], in experiment [3], in experiment [4], in experiment [5] and in experiment [6] was inactive. In addition, the result in experiment [7], in experiment [8], in experiment [9], in experiment [10], in experiment [11] and in experiment [12] was inactive. Also, the compound was classed as inactive in experiment [13], in experiment [14], in [15] and in experiment [16].
`C=C(C)C(=O)OCCC(F)(F)C(F)(F)C(F)(F)C(F)(F)C(F)(F)C(F)(F)F`: the compound was called inactive in experiment [1], in [2], in [3], in [4], in [5] and in [7]. For the same compound, the outcome in experiment [8], in [9], in [10], in experiment [11], in experiment [14] and in [17] was inactive. Further, the result in experiment [15] and in experiment [16] was inactive. In addition, the AC50 in [6] is 38.4 µM (active) and 49.2 µM (active).
As to `CC(C)(C)c1cc(C(C)(C)C)c(O)c(C(C)(C)C)c1`, the AC50 in experiment [1] is 87.1 µM (active); in [7], 20.3 µM (active); in experiment [10], 27.8 µM (active); in experiment [17] it was 431 nM (active) and 1.32 µM (active). Further, the result in experiment [1], in experiment [2], in experiment [3], in experiment [5], in [6] and in experiment [7] was inactive. Moreover, the compound was classed as inactive in experiment [8], in experiment [9], in experiment [10], in [11], in experiment [12] and in experiment [13]. Moreover, the outcome in experiment [14], in [15] and in [16] was inactive.
Consider `NCC(F)(F)C(F)(F)C(F)(F)C(F)(F)C(F)(F)C(F)(F)C(F)(F)F`, for which the compound was classed as inactive in experiment [1], in experiment [2], in experiment [3], in [4], in experiment [5] and in experiment [6]. Also, the compound was called inactive in experiment [18], in experiment [7], in experiment [9], in [10], in [12] and in experiment [13]. Besides, the result in experiment [17], in experiment [15] and in experiment [16] was inactive.
